Reference: PubChem BioAssay (EPA / NIEHS)
Inconclusive results are not listed. Activity calls are given as the source filed them. Rule for the calls, unless noted: active = hit-call score of the fitted dose curve at least 0.9, where 1 is the maximum; inactive = score below 0.9.

How the values were obtained:
[1] = CCTE_Mundy_HCI_Cortical_Synap_Neur_Matur_NeuriteLength: CCTE's Synaptogenesis and Neurite Maturation Assay in rat cortical cells for Neurite Length, Mundy Lab (AID 2284214)
How it was run: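 Rat primary cortical cells were plated, treated with AraC at DIV 5 to arrest glial growth, then chemical-dosed with media change at DIV 7 through DIV 12. Fixed cells stained for MAP2, synaptophysin and Hoechst; neurite length quantified by high-content imaging.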

[2] = CCTE_Mundy_HCI_Cortical_Synap_Neur_Matur_NeuriteSpotCountPerNeuron: CCTE's Synaptogenesis and Neurite Maturation Assay in rat cortical cells for Neurite Spot Count per Neuron Count, Mundy Lab (AID 2284215)
How it was run: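 Rat primary cortical cultures given AraC at DIV 5, dosed from DIV 7 to DIV 12 with media change. Fixed, stained for MAP2, synaptophysin and Hoechst; neurite-associated synaptophysin puncta per neuron quantified by high-content imaging versus DMSO.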

[3] = CCTE_Mundy_HCI_Cortical_Synap_Neur_Matur_SynapseCount: CCTE's Synaptogenesis and Neurite Maturation Assay in rat cortical cells for Synapse Count, Mundy Lab (AID 2284218)
How it was run: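 Rat primary cortical cells in 96-well plates received AraC at DIV 5 and were dosed with chemicals at DIV 7 with media change, through DIV 12 (288.33 h). Synapses per neuron counted by high-content imaging of MAP2/synaptophysin/Hoechst staining, versus DMSO baseline.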

[4] = CCTE_Mundy_HCI_Cortical_Synap_Neur_Matur_NeuriteCount: CCTE's Synaptogenesis and Neurite Maturation Assay in rat cortical cells for Neurite Count, Mundy Lab (AID 2284222)
How it was run: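 Rat primary cortical cells; AraC added at DIV 5, chemicals dosed with media change at DIV 7 through DIV 12. MAP2/synaptophysin/Hoechst immunostaining, high-content imaging of neurite number; fitted relative to DMSO.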

[5] = CCTE_Mundy_HCI_Cortical_Synap_Neur_Matur_CellBodySpotCount: CCTE's Synaptogenesis and Neurite Maturation Assay in rat cortical cells for Cell Body Spot Count, Mundy Lab (AID 2284223)
How it was run: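 Primary rat cortical cultures, AraC added at DIV 5; dosed DIV 7 through DIV 12 […]. Fixed, stained for MAP2 and synaptophysin with Hoechst; cell body-associated synaptophysin puncta per neuron counted by high-content imaging, loss vs DMSO.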

[6] = CCTE_Mundy_HCI_hNP1_Pro_ResponderAvgInten: CCTE's Proliferation Assay in human neuroprogenitor cells, Mundy Lab (AID 2284224; active = hit-call score of the fitted dose curve at least 0.9, where 1 is the maximum;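 note: human neural progenitor cells hNP1 derived from WA09 embryonic stem cells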)
How it was run: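 Proliferation read as average intensity of BrdU-positive cells, imaged at 26.25 h post-dosing: chemical exposure started after 40–44 h culture, BrdU during final 4 h, paraformaldehyde fixation. Positive-direction fit relative to DMSO.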

[7] = UKN2_HCS_IMR90_cell_viability: Viability Assessment in the University of Konstanz (UKN) Leist Lab Neural Crest Cell Migration Assay in human induced IMR90 Pluripotent Stem Cells (UKN2) (AID 2284233);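 note: viability of neural crest cells differentiated from IMR90 iPSC measured by calcein-AM fluorescence imaging; cells exposed to compound for 24 h after a 24 h migration phase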
How it was run: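 Neural crest cells derived from IMR90 iPSC migrate into a stopper-free zone for 24 h in EGF/FGF medium, then are exposed to compound for 24 h. Viability assessed by calcein-AM and Hoechst staining with high-content imaging, fitted bidirectionally versus DMSO.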

[8] = CCTE_Mundy_HCI_Cortical_NOG_NeuronCount: CCTE's Neurite Outgrowth Assay in rat cortical cells for Neuron Count, Mundy Lab (AID 2284236; active = hit-call score of the fitted dose curve at least 0.9, where 1 is the maximum;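 note: neurons counted by imaging betaIII-tubulin and Hoechst stained cortical cells; cells exposed to compound for about 48 hours before fixation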)
How it was run: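 Read-out: neuron number by high-content imaging of betaIII-tubulin (Alexa Fluor-488) and Hoechst-labelled rat primary cortical cells.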

[9] = CCTE_Mundy_HCI_Cortical_NOG_BPCount: CCTE's Neurite Outgrowth Assay in rat cortical cells for Branch Point Count, Mundy Lab (AID 2284237);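 note: branch points counted about two days after chemical exposure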
How it was run: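 Measured 50.33 h after dosing, this morphology endpoint uses rat primary cortical cultures labelled for betaIII-tubulin. Branch points are quantified by high-content imaging, with DMSO as negative control and baseline.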

[10] = CCTE_Mundy_HCI_hNP1_Casp3_7: CCTE's Caspase-Glo 3/7 Assay in human neuroprogenitor cells for Apoptosis, Mundy Lab (AID 2284240)
How it was run: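 Luminescent caspase-3/7 readout, 26.5 h post-dose, in human neural progenitor cells from WA09 embryonic stem cells. Cells grew 40–44 h at 37 °C, 5% CO2 before chemical addition. Activity analysed as signal increase over DMSO baseline.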

[11] = CCTE_Mundy_HCI_Cortical_Synap_Neur_Matur_NeuronCount: CCTE's Synaptogenesis and Neurite Maturation Assay in rat cortical cells for Neuron Count, Mundy Lab (AID 2284242; active = hit-call score of the fitted dose curve at least 0.9, where 1 is the maximum;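 note: hits reduce neuron count versus DMSO baseline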)
How it was run: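 Rat primary cortical cells received AraC at DIV 5 to arrest glia, then were dosed with chemicals at DIV 7 through DIV 12. Fixed cells were stained for nuclei, MAP2 and synaptophysin, and neurons were counted by high-content imaging relative to DMSO.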

[12] = IUF_NPC2c_oligodendrocyte_migration_120hr: Leibniz Research Institute for Environmental Medicine (IUF) 120-hour Neural Progenitor Cell Migration Assay for Oligodendrocyte Migration (NPC2c) (AID 2284297);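 note: O4-positive oligodendrocyte migration distance divided by radial glia migration distance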
How it was run: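 Human fetal neural progenitor spheres (0.3 mm) are plated on poly-D-lysine/laminin in N2 differentiation medium and exposed for 120 h, with half-medium renewal at day 3. Oligodendrocyte (O4+) migration distance comes from ICC imaging, normalised to radial glia migration.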

[13] = IUF_NPC2a_radial_glia_migration_120hr: Leibniz Research Institute for Environmental Medicine (IUF) 120-hour Neural Progenitor Cell Migration Assay for Radial Glia Migration (NPC2a) (AID 2284298)
How it was run: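 Human fetal-cortex neural progenitor spheres (0.3 mm) plated on poly-D-lysine/laminin in N2 differentiation medium, exposed 120 h at 37C with half-medium renewal at day 3. Radial glia migration distance (um) measured from Hoechst-stained nuclei images; DMSO baseline.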

[14] = IUF_NPC2a_radial_glia_migration_72hr: Leibniz Research Institute for Environmental Medicine (IUF) 72-hour Neural Progenitor Cell Migration Assay for Radial Glia Migration (NPC2a) (AID 2284299)
How it was run: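 Human fetal cortex (GW 16-19) neural progenitor spheres, 0.3 mm, plated on poly-D-lysine/laminin in N2 differentiation medium with compound from day 0. Radial glia migration distance (um, sphere core edge to migration edge) measured manually in four directions on 72 h brightfield images; well mean used.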

[15] = IUF_NPC2b_neuronal_migration_120hr: Leibniz Research Institute for Environmental Medicine (IUF) 120-hour Neural Progenitor Cell Migration Assay for Neuron Migration (NPC2b) (AID 2284300)
How it was run: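 0.3 mm hNPC spheres on poly-D-lysine/laminin in N2 differentiation medium exposed 120 h, half-medium refresh day 3; 7 concentrations, DMSO max 0.1%. Neuron (TUBB3) distance from sphere core by ICC imaging, normalised to radial glia migration.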

[16] = IUF_NPC3_neuronal_differentiation_120hr: Leibniz Research Institute for Environmental Medicine (IUF) 120-hour Neuronal Differentiation Assay (NPC3) (AID 2284301)
How it was run: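 Human fetal (GW 16-19) neural progenitor spheres (0.3 mm) plated on poly-D-lysine/laminin in N2 differentiation medium, exposed 120 h at 37C with half-medium renewal day 3; 7 concentrations. TUBB3+ cells as % of Hoechst nuclei, CNN-identified; DMSO baseline.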

[17] = IUF_NPC4_neurite_length_120hr: Leibniz Research Institute for Environmental Medicine (IUF) 120-hour Neuronal Morphology Assay for Neurite Length (NPC4) (AID 2284302)
How it was run: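 Human fetal neural progenitor spheres (0.3 mm) plated on poly-D-lysine/laminin in N2 differentiation medium, exposed from day 0 for 120 h with half-medium refresh at day 3, 37C. Mean neurite length (um) of TUBB3-positive neurons from skeletonized immunostaining images; DMSO ≤0.1%.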

[18] = IUF_NPC4_neurite_area_120hr: Leibniz Research Institute for Environmental Medicine (IUF) 120-hour Neuronal Morphology Assay for Neurite Area (NPC4) (AID 2284305; active = hit-call score of the fitted dose curve at least 0.9, where 1 is the maximum)
How it was run: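 Human fetal neural progenitor spheres (0.3 mm) plated on poly-D-lysine/laminin in N2 differentiation medium, exposed 120 h (7 concentrations, DMSO ≤0.1%, half-medium refresh day 3). Fixed, TUBB3 immunostained; mean neurite area per neuron by Omnisphero skeletonization.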

[19] = IUF_NPC2-5_cytotoxicity_72hr: Cytotoxicity Assessment at 72 hours in the Leibniz Research Institute for Environmental Medicine (IUF) Neural Progenitor Cell Migration and Differentiation Assay for Cytotoxicity (NPC2-5) (AID 2284306; active = hit-call score of the fitted dose curve at least 0.9, where 1 is the maximum;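 note: LDH release into supernatant measured by resorufin fluorescence marking membrane damage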)
How it was run: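 Human fetal primary neural progenitor spheres (0.3 mm) plated on poly-D-lysine/laminin in N2 differentiation medium, exposed from day 0 at 37C. LDH-dependent resazurin-to-resorufin fluorescence in supernatant at 72 h; 7 concentrations, DMSO at most 0.1%.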

[20] = IUF_NPC2-5_cytotoxicity_120hr: Cytotoxicity Assessment at 120 hours in the Leibniz Research Institute for Environmental Medicine (IUF) Neural Progenitor Cell Migration and Differentiation Assay (NPC2-5) (AID 2284307; active = hit-call score of the fitted dose curve at least 0.9, where 1 is the maximum)
How it was run: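 Human fetal (GW 16-19) neural progenitor spheres (0.3 mm) plated on poly-D-lysine/laminin in N2 differentiation medium, exposed 120 h with half-medium renewal at day 3; 7 concentrations plus solvent control, DMSO ≤0.1%. LDH release in supernatant read by resorufin fluorescence.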

[21] = IUF_NPC2-5_cell_number_120hr: Cell Number Assessment at 120 hours in the Leibniz Research Institute for Environmental Medicine (IUF) Neural Progenitor Cell Migration and Differentiation Assay (NPC2-5) (AID 2284308);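 note: count of Hoechst-stained nuclei in migration zone around plated human neural progenitor spheres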
How it was run: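 Human fetal neural progenitor spheres (0.3 mm) plated on poly-D-lysine/laminin in N2 differentiation medium, exposed five days across 7 concentrations with half-medium refresh at day 3. Hoechst-positive nuclei counted in migration area at 120 h, relative to DMSO.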

[22] = IUF_NPC2-5_viability_120hr: Viability Assessment at 120 hours in the Leibniz Research Institute for Environmental Medicine (IUF) Neural Progenitor Cell Migration and Differentiation Assay (NPC2-5) (AID 2284312)
How it was run: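 Human fetal neural progenitor spheres (0.3 mm) plated on poly-D-lysine/laminin in N2 differentiation medium, exposed 120 h with half-medium refresh at day 3. Viability by alamar blue resazurin fluorescence; 7 concentrations, DMSO max 0.1%.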

[23] = CCTE_Mundy_HCI_iCellGluta_NOG_NeuriteLength: CCTE's Neurite Outgrowth Assay in iCellGluta cells for Neurite Length, Mundy Lab (AID 2284318; active = hit-call score of the fitted dose curve at least 0.9, where 1 is the maximum)
How it was run: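 Automated high-content imaging of betaIII-tubulin (Alexa Fluor-488) and Hoechst-stained cells gave neurite length, normalized to the DMSO baseline.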

[24] = IUF_NPC1_cytotoxicity_72hr: Cytotoxicity Assessment at 72 hours in the Leibniz Research Institute for Environmental Medicine (IUF) Neural Progenitor Cell Proliferation Assay (NPC1) (AID 2284332; active = hit-call score of the fitted dose curve at least 0.9, where 1 is the maximum;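 note: rising LDH signal means more cytotoxicity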)
How it was run: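 Single human fetal cortex neural progenitor spheres (GW 16-19, 0.25-0.35 mm) in EGF/FGF proliferation medium were exposed to compound for 72 h at 37C without renewal. Medium LDH release was read as resorufin fluorescence and fitted as gain-of-signal.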

[25] = CCTE_Mundy_HCI_iCellGluta_NOG_NeuronCount: CCTE's Neurite Outgrowth Assay in iCellGluta cells for Neuron Count, Mundy Lab (AID 2284340; active = hit-call score of the fitted dose curve at least 0.9, where 1 is the maximum;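 note: cells fixed about 48 h after compound addition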)
How it was run: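 Neuron count read by automated high-content imaging of Hoechst 33342 and betaIII-tubulin/Alexa Fluor-488 labelling in human iPSC glutamatergic neurons. Activity fitted relative to DMSO.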

[26] = CCTE_Mundy_HCI_iCellGluta_NOG_NeuriteCount: CCTE's Neurite Outgrowth Assay in iCellGluta cells for Neurite Count, Mundy Lab (AID 2284342; active = hit-call score of the fitted dose curve at least 0.9, where 1 is the maximum;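 note: chemical exposure about 48 hours starting 2 hours after plating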)

Measured: AC50

CC(=O)[O-].[Tl+]
inactive: [6] | [10] | [19] | [20] | [24]
active: [1] 23.8 µM | [2] 24.4 µM | [3] 31.9 µM | [4] 25.3 µM | [5] 30.1 µM | [7] 90 µM | [8] 50 µM | [9] 50 µM | [11] 15.4 µM | [12] 59.4 µM | [13] 44.2 µM | [14] 62.7 µM | [15] 33 µM | [16] 50.1 µM | [17] 34.6 µM | [18] 30.9 µM | [21] 35.4 µM | [22] 21.6 µM | [23] 2.79 µM | [25] 31.3 µM | [26] 2.26 µM
